Assay outcomes: PubChem BioAssay, several laboratories
Hits are enriched below; roughly 4.8% of the tested compounds scored in any of these assays.
tim23-1 inh: growth inhibitors of tim23-1 mutant yeast; AID 463212; inhibition, % at 20 µM; S. cerevisiae tim23-1 growth, BacTiter-Glo luminescence, 24 h; hit rate 1.3% among 330,000;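 active = growth inhibition of the mutant yeast at or above 50%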;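 also: temperature-sensitive mutant grown at 25 °C; plate controls were DMSO-treated mutant yeast for no effect and medium wells lacking yeast for full effect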
tim10-1 inh: growth inhibitors of tim10-1 mutant yeast | AID 463190 | hit rate 2.2% among 330,000 | S. cerevisiae tim10-1 ts strain growth, BacTiter-Glo, 24 h | inhibition, % at 20 µM;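 active = inhibition of at least 40%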;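 also: mutant grown at 25 °C; 0% = DMSO wells with yeast and 100% = wells holding no yeast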
PfHsp90 set2: growth inhibition of yeast expressing Plasmodium Hsp90. S. cerevisiae expressing PfHsp90, BacTiter-Glo ATP, 48 h; yeast lacking PDR1 and PDR3 efflux regulators. inhibition, % at 9.4 µM. hit rate 0.32% among 310,000. AID 504621;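 active = every replicate shows inhibition above about 80%, whatever the replicate mean, limit read from the data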;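 also: 0% = DMSO neutral controls and 100% = 20 µM radicicol positive controls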
SKKanGAS inh: blocks kanamycin growth of S. pyogenes SKKanGAS strain; BacTiter-Glo, 6 h; inhibition, % at 7.5 µM; hit rate 1.3% among 300,000;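 active = mean replicate score, as percent of positive control median, at least 50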;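 also: strain carries kanamycin resistance gene driven by streptokinase promoter and grows in 40 µg/ml kanamycin; loss of luminescence reflects streptokinase promoter inhibition or plain growth inhibition; 0% = median of DMSO wells and 100% = positive control at its reference dose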
NALP1 yeast inh: inhibitors of NALP1 inflammasome in yeast. S. cerevisiae NALP1/ASC/caspase-1 growth, X-gal OD620, 72 h. inhibition, % at 10 µM. hit rate 0.61% among 280,000; in the data active = inhibition mostly above about 24%, no sharp cut-off; inactive = mostly below about 32%
TIM10 inh: growth inhibitors of TIM10 yeast strain; AID 463195; inhibition, % at 10 µM; hit rate 1.4% among 330,000; S. cerevisiae TIM10 strain growth, BacTiter-Glo luminescence, 24 h;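 active = inhibition of 40% or more at the single tested concentration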;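 also: wild-type TIM10 isogenic control strain grown at permissive 25 °C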
tim10-1 confirm: tim10-1 yeast growth inhibition, confirmed | shares compounds with tim10-1 inh | S. cerevisiae tim10-1 ts strain growth, BacTiter-Glo, 24 h | inhibition, % at 20 µM | hit rate 56% among 7,400;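 active = inhibition of yeast growth at or above a set limit in either of two repeat tests at 20 µM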;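 also: tim10-1 mutant grown at permissive 25 °C to find synthetic lethal compounds; 0% = DMSO yeast wells and 100% = medium wells without yeast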
tim10 confirm: TIM10 yeast growth inhibition, confirmed; S. cerevisiae tim10 strain growth, BacTiter-Glo luminescence, 24 h; AID 463215; shares compounds with TIM10 inh; hit rate 63% among 4,600; inhibition, % at 10 µM;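 active = inhibition of yeast growth at or above a set limit in either of two replicates at 10 µM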;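 also: this counterscreen used the strain with wild-type TIM10; 0% = yeast with DMSO and 100% = medium wells lacking yeast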
tim23-1 conf: tim23-1 yeast growth inhibition, confirmed | S. cerevisiae tim23-1 growth, BacTiter-Glo luminescence, 24 h | shares compounds with tim23-1 inh | hit rate 83% among 4,400 | inhibition, % at 20 µM;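 active = inhibition above about 39% in either of two replicate wells at 20 µM, limit read from the data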;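 also: temperature-sensitive tim23-1 mutant grown at 25 °C; 0% = DMSO wells with yeast and 100% = medium wells without yeast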
An asterisk follows results filed as active; · = no result given.

SMILES	tim23-1 inh	tim10-1 inh	PfHsp90 set2	SKKanGAS inh	NALP1 yeast inh	TIM10 inh	tim10-1 confirm	tim23-1 conf	others
O=C(/C=C/Sc1ccccc1)c1ccc(Cl)cc1	59*	51*	9	0	54	37	47*	46*
Cc1cccc(/C(N)=N/OC(=O)COc2ccccc2Cl)c1	·	·	-10	·	21	·	·	·
CCOCCCNC(=O)C(c1ccc(Cl)cc1)N(Cc1cccs1)C(=O)CNC(C)=O (stereo unspecified)	3	-6	·	-2	10	-7	·	·
Cc1cc(C)n(C(C[N+](=O)[O-])c2ccc(Cl)cc2)n1 (stereo unspecified)	76*	42*	7	32	101*	77*	54*	30	tim10 confirm=68*
CN(N)c1nc(-c2ccccc2)cc(-c2ccccc2)n1	56*	44*	1	44	-33	50*	39*	54*	tim10 confirm=43*
COc1ccc(OC)c(N(CC(=O)Nc2cccnc2)S(=O)(=O)c2ccc(C)cc2)c1	14	15	15	0	11	17	·	·
O=C(Nc1ccc(Cl)cc1)C(Cl)C(=O)c1ccccc1 (stereo unspecified)	70*	55*	71	-4	-21	59*	56*	76*	tim10 confirm=81*
CCc1nc(N2CCN(C(=O)c3ccco3)CC2)c(C#N)c2c1COC(C)(C)C2	30	26	-16	-1	21	14	·	·
O=C(Nc1ncc([N+](=O)[O-])s1)c1ccco1	53*	40*	38	14	14	46*	40*	48*	tim10 confirm=23
CN(Cc1ccccc1)C(=O)c1ccc([N+](=O)[O-])o1	50*	68*	-15	-7	48*	75*	69*	64*	tim10 confirm=72*
Nc1nc(-c2ccc3c(c2)CCCC3)cs1	51*	59*	3	·	22	32	44*	54*
O=C(CSc1ccccn1)NCc1ccc2c(c1)OCO2	11	20	-13	-5	6	-1	·	·
COc1ccccc1C/C(N)=N/OC(=O)c1ccc(C)c([N+](=O)[O-])c1	75*	69*	-32	0	5	86*	43*	42*	tim10 confirm=86*
Cc1ccc(-c2cc(C(F)F)n3ncc(C(=O)N4CCc5ccccc5C4)c3n2)cc1	12	34	9	-2	-20	34	·	·
CCOCc1nnc(NC(=O)C2CCN(C(=O)c3ccco3)CC2)s1	4	7	15	-1	10	4	·	·
O=C(CCc1ccc(Oc2cc([N+](=O)[O-])cc([N+](=O)[O-])c2)cc1)N1CCCCCC1	51*	43*	-21	14	5	45*	39*	50*	tim10 confirm=42*
CNc1nc(N)c([N+](=O)[O-])c(Nc2cccc(Cl)c2)n1	59*	55*	·	-1	6	62*	49*	64*	tim10 confirm=66*
CC(C)(C)NC(=O)C[C@H]1C[C@H](C(=O)N2CCOCC2)[C@@]2(C)c3[nH]c4cc(-c5ccco5)ccc4c3CCN2C1=O	31	16	-8	·	·	-2	·	·
Cc1ccccc1C(=O)Oc1ccc2ccc(O)cc2c1	51*	49*	-25	2	-10	34	46*	49*
O=C(NCCNC(=O)C(c1ccccc1)c1ccccc1)c1ccco1	12	10	-30	-6	7	4	·	·
CCC1CCCCN1S(=O)(=O)c1c(C)n(C)c(=O)n(C)c1=O (stereo unspecified)	1	-9	·	-6	·	-3	·	·
O=C1NC(=Nc2cccnc2)S/C1=C\c1cccc(F)c1	16	1	-11	45	7	15	·	·
COc1cc(C(C)=O)ccc1Oc1ccc(S(=O)(=O)N2CCOCC2)cn1	27	6	-12	·	·	5	·	·
CCOC(=O)C1CCN(C(=O)c2c(C)oc3c2C(=O)c2ccccc2C3=O)CC1	51*	48*	10	15	10	33	34*	59*
Cc1ccc(O)c(NC(=O)C2CC(c3c(F)cccc3Cl)=NO2)c1 (stereo unspecified)	54*	44*	-31	9	15	25	26	60*
SMILES	tim23-1 inh	tim10-1 inh	PfHsp90 set2	SKKanGAS inh	NALP1 yeast inh	TIM10 inh	tim10-1 confirm	tim23-1 conf	others
O=C(Nc1ccc2c(c1)nc1n2CCN(C2CCCCC2)C1)NC1CCCCC1	12	13	·	9	2	19	·	·
Cc1ccc(-n2nc3c(c2NC(=O)c2cc4ccccc4o2)CS(=O)(=O)C3)cc1	51*	40*	-16	0	4	32	29	47*
CCCc1cnc(N2CCN(C(=O)c3ccc(F)cc3)CC2)nc1	25	18	-13	0	13	19	·	·
CN1c2ccccc2N(C)C1c1ccc2c(c1)OCO2	14	0	·	-14	·	-5	·	·
CC(=O)Nc1cccc(-c2cn3ccc(C)cc3n2)c1	4	-1	-37	3	14	3	·	·
c1ccc(-c2nc(NC3CCCC3)c3ccccc3n2)cc1	53*	46*	15	-6	6	41*	36*	68*	tim10 confirm=17
Cc1ccc(S(=O)(=O)NN=C2CC3CCC2(C)C3(C)C)cc1 (stereo unspecified)	·	·	-6	·	·	·	·	·
CC1CCCCN1C(=O)CN1CCN(S(=O)(=O)c2ccc(Br)cc2Cl)CC1 (stereo unspecified)	52*	43*	-10	·	·	29	27	43*
O=C(Cn1nnc(-c2ccccc2)n1)OCc1ccccc1	9	25	-18	-3	15	0	·	·
Fc1ccccc1CNC(=S)Nc1cccc(C(F)(F)F)c1	47	47*	-60	9	15	43*	46*	·	tim10 confirm=2
C=CCc1cc(C=O)cc(OCC)c1OCc1ccc(Cl)cc1	10	15	-15	8	28	-12	·	·
CN1CCN(c2nc(C(N)=O)cc(-c3ccccc3)n2)CC1	8	-2	-41	16	10	-4	·	·
COCCCNC1=C(Cl)C(=O)c2ccccc2C1=O	41	30	-1	0	9	27	·	·
Cc1ccc(-c2nc(N/N=C/c3cccnc3)c3ccccc3n2)cc1	84*	76*	17	15	-1	66*	74*	85*	tim10 confirm=59*
Cc1ccc(C)c(Nc2nn3c(=O)c4ccc(C(=O)NCc5cccnc5)cc4nc3s2)c1	-15	-2	14	19	8	-6	·	·
O=C(c1cc(-c2ccc(O)cc2)on1)N1CCN(c2ccc(F)cc2)CC1	52*	49*	-11	-2	5	41*	26	46*	tim10 confirm=41*
Fc1ccc(-n2c(-c3ccco3)nc3nc4ccccc4nc32)cc1	-5	12	13	-10	-6	-1	·	·
O=C(Nc1ccccc1N1CCCC1)c1ccc([N+](=O)[O-])o1	66*	65*	-3	8	24	52*	55*	66*	tim10 confirm=45*
